# From PubChem BioAssay AID1159580 (chemical genetic matrix, 2015)
# About 2,000 (36%) of roughly 5,500 compounds were called active. Another 18% or so got no clear call; they are omitted. This is one part of the list. Values without a mark were called inactive. Rule as the data show it: active = normalized growth mostly below about 0.91 (no sharp cut-off); inconclusive = no clear call, values can overlap the other calls; inactive = mostly above about 0.92.
# Experiment: chemical genetic growth profiling, strain panel (AID 1159580);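 also: tested at 20 µM; growth read once vehicle control cultures reached saturation at 30 °C; 1 = growth at the plate median or of vehicle wells; lower values mean less growth of the strain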
# Conditions: S. cerevisiae deletion strains, growth OD
# [1] = locus YAR019C, strain CDC15, active compounds read low
# [2] = locus YBL105C, strain PKC1, active compounds read low
# [3] = locus YBR135W, strain CKS1, active compounds read low
# [4] = locus YBR136W, strain MEC1, active compounds read low
# [5] = locus YBR160W, strain CDC28, active compounds read low
# [6] = locus YDL017W, strain CDC7, active compounds read low
# [7] = locus YDL028C, strain MPS1, active compounds read low
# [8] = locus YDL101C, strain DUN1, active compounds read low
# [9] = locus YDL108W, strain KIN28, active compounds read low
# [10] = locus YDL132W, strain cdc53, active compounds read low
# [11] = locus YDL214C, strain PRR2, active compounds read low
# [12] = locus YDR052C, strain DBF4, active compounds read low
# [13] = locus YDR054C, strain cdc34, active compounds read low
# [14] = locus YDR226W, strain ADK1, active compounds read low
# [15] = locus YDR477W, strain SNF1, active compounds read low
# [16] = locus YER123W, strain YCK3, active compounds read low
# [17] = locus YER133W, strain GLC7, active compounds read low
# [18] = locus YFL009W, strain cdc4, active compounds read low
# [19] = locus YFL029C, strain CAK1, active compounds read low
# [20] = locus YFR003C, strain YPI1, active compounds read low
# [21] = locus YFR019W, strain FAB1, active compounds read low
# [22] = locus YFR028C, strain CDC14, active compounds read low
# [23] = locus YGR040W, strain KSS1, active compounds read low
# [24] = locus YGR052W, strain FMP48, active compounds read low
# [25] = locus YGR092W, strain DBF2, active compounds read low
# [26] = locus YHR030C, strain SLT2, active compounds read low
# [27] = locus YHR079C, strain IRE1, active compounds read low
# [28] = locus YHR082C, strain KSP1, active compounds read low
# [29] = locus YHR205W, strain SCH9, active compounds read low
# [30] = locus YIL147C, strain SLN1, active compounds read low
# [31] = locus YJL095W, strain BCK1, active compounds read low
# [32] = locus YJL128C, strain PBS2, active compounds read low
# [33] = locus YJL157C, strain FAR1, active compounds read low
# [34] = locus YJR016C, strain ILV3, active compounds read low
# [35] = locus YJR066W, strain TOR1 (second series), active compounds read low
# [36] = locus YJR066W, strain TOR1, active compounds read low
# [37] = locus YKL048C, strain ELM1, active compounds read low
# [38] = locus YKL067W, strain YNK1, active compounds read low
# [39] = locus YKL101W, strain HSL1, active compounds read low
# [40] = locus YKL193C, strain SDS22, active compounds read low
# [41] = locus YKL203C, strain TOR2, active compounds read low
# [42] = locus YLR113W, strain HOG1, active compounds read low
# [43] = locus YLR133W, strain CKI1, active compounds read low
# [44] = locus YLR403W, strain SFP1, active compounds read low
# [45] = locus YML070W, strain DAK1, active compounds read low
# [46] = locus YMR001C, strain CDC5, active compounds read low
# [47] = locus YMR205C, strain PFK2 (second series), active compounds read low
# [48] = locus YMR277W, strain FCP1, active compounds read low
# [49] = locus YNL006W, strain LST8, active compounds read low
# [50] = locus YNL020C, strain ARK1, active compounds read low
# [51] = locus YNL161W, strain CBK1, active compounds read low
# [52] = locus YNL183C, strain NPR1, active compounds read low
# [53] = locus YNL207W, strain RIO2, active compounds read low
# [54] = locus YNL222W, strain SSU72, active compounds read low
# [55] = locus YNL307C, strain MCK1 (second series), active compounds read low
# [56] = locus YOL078W, strain AVO1, active compounds read low
# [57] = locus YOL136C, strain PFK27, active compounds read low
# [58] = locus YOR061W, strain CKA2, active compounds read low
# [59] = locus YOR119C, strain RIO1, active compounds read low
# [60] = locus YOR231W, strain MKK1, active compounds read low
# [61] = locus YOR329C, strain SCD5, active compounds read low
# [62] = locus YPL031C, strain PHO85, active compounds read low
# [63] = locus YPL153C, strain RAD53, active compounds read low
# [64] = locus YPL204W, strain HRR25, active compounds read low
# [65] = locus YPL209C, strain IPL1, active compounds read low
# [66] = locus YPL256C, strain CLN2, active compounds read low
# [67] = locus YPR025C, strain CCL1, active compounds read low
# [68] = locus YPR106W, strain ISR1, active compounds read low
# [69] = locus YPR111W, strain DBF20, active compounds read low
# [70] = strain NNK1, active compounds read low
# [71] = strain TSCII, active compounds read low
compound,measurement,setting,value
COc1ccc(-n2nc(C(F)(F)F)cc2-c2ccc(Cl)cc2)cc1,normalized growth,"locus YAL040C, strain CLN3, active compounds read low",1.09
same,normalized growth,"locus YCL061C, strain MRC1 (second series), active compounds read low",1.01
same,normalized growth,"locus YDR363W, strain ESC2, active compounds read low",1.02
same,normalized growth,"locus YER002W, strain NOP16, active compounds read low",1.03
same,normalized growth,"locus YGR078C, strain PAC10, active compounds read low",1.01
same,normalized growth,"locus YMR263W, strain SAP30, active compounds read low",1
same,normalized growth,"locus YMR307W, strain GAS1, active compounds read low",1.01
same,normalized growth,"locus YNL175C, strain NOP13, active compounds read low",1.02
same,normalized growth,"locus YNL197C, strain WHI3, active compounds read low",1.02
same,normalized growth,"locus YNL224C, strain SQS1, active compounds read low",0.998
same,normalized growth,"locus YNL322C, strain KRE1, active compounds read low",1.02
same,normalized growth,"locus YOR083W, strain WHI5 (second series), active compounds read low",1.02
same,normalized growth,"locus YPL055C, strain LGE1, active compounds read low",1.02
same,normalized growth,"locus YPL241C, strain CIN2, active compounds read low",1
O=S(=O)(Nc1ccc(-n2nc(C(F)(F)F)cc2-c2cccs2)cc1)c1ccc(F)cc1,normalized growth,[1],0.993
same,normalized growth,[2],0.979
same,normalized growth,[3],0.997
same,normalized growth,[4],0.991
same,normalized growth,[5],0.998
same,normalized growth,[6],0.99
same,normalized growth,[7],0.995
same,normalized growth,[8],0.993
same,normalized growth,[9],1
same,normalized growth,[10],0.989
same,normalized growth,[11],0.986
same,normalized growth,[12],0.98
same,normalized growth,[13],0.982
same,normalized growth,[14],0.996
same,normalized growth,[15],0.991
same,normalized growth,[16],0.979
same,normalized growth,[17],0.973
same,normalized growth,[18],0.991
same,normalized growth,[19],0.994
same,normalized growth,[20],0.99
same,normalized growth,[21],0.985
same,normalized growth,[22],0.997
same,normalized growth,[23],0.987
same,normalized growth,[24],1.04
same,normalized growth,[25],0.99
same,normalized growth,[26],1.01
same,normalized growth,[27],0.993
same,normalized growth,[28],1.06
same,normalized growth,[29],0.983
same,normalized growth,[30],0.99
same,normalized growth,[31],1.04
same,normalized growth,[32],0.951
same,normalized growth,[33],0.979
same,normalized growth,[34],0.999
same,normalized growth,[35],0.956
same,normalized growth,[36],1.04
same,normalized growth,[37],0.991
same,normalized growth,[38],0.991
same,normalized growth,[39],0.995
same,normalized growth,[40],0.986
same,normalized growth,[41],1.04
same,normalized growth,[42],0.938
same,normalized growth,[43],0.983
same,normalized growth,[44],0.972
same,normalized growth,[45],0.992
same,normalized growth,[46],0.989
same,normalized growth,[47],0.995
same,normalized growth,[48],0.992
same,normalized growth,[49],0.991
same,normalized growth,[50],0.987
same,normalized growth,[51],0.989
same,normalized growth,[52],1.02
same,normalized growth,[53],0.993
same,normalized growth,[54],0.99
same,normalized growth,[55],0.996
same,normalized growth,[56],0.994
same,normalized growth,[57],0.973
same,normalized growth,[58],0.998
same,normalized growth,[59],1.05
same,normalized growth,[60],0.974
same,normalized growth,[61],0.988
same,normalized growth,[62],0.986
same,normalized growth,[63],0.997
same,normalized growth,[64],0.966
same,normalized growth,[65],0.988
same,normalized growth,[66],0.94
same,normalized growth,[67],0.993
same,normalized growth,[68],0.978
same,normalized growth,[69],0.974
same,normalized growth,[70],0.975
same,normalized growth,[71],0.995
O=S(=O)(Nc1cc(-c2cccs2)nn1-c1ccc(I)cc1)c1cccc(F)c1,normalized growth,[1],0.957
same,normalized growth,[2],0.966
same,normalized growth,[3],0.966
same,normalized growth,[4],0.97
same,normalized growth,[5],0.956
same,normalized growth,[6],0.97
same,normalized growth,[7],0.948
same,normalized growth,[8],0.983
same,normalized growth,[9],0.958
same,normalized growth,[10],0.966
same,normalized growth,[11],0.926
same,normalized growth,[12],0.983
same,normalized growth,[13],0.986
same,normalized growth,[14],0.961
same,normalized growth,[15],0.926
same,normalized growth,[16],0.929
same,normalized growth,[17],0.951
same,normalized growth,[18],0.971
same,normalized growth,[19],0.953
same,normalized growth,[20],0.979
same,normalized growth,[21],0.974
same,normalized growth,[22],0.983
same,normalized growth,[23],0.931
same,normalized growth,[24],0.966
same,normalized growth,[25],0.876
same,normalized growth,[26],0.715 (active)
same,normalized growth,[27],0.922
same,normalized growth,[28],0.968
same,normalized growth,[29],0.863
same,normalized growth,[30],0.967
same,normalized growth,[31],0.903
same,normalized growth,[32],0.91
same,normalized growth,[33],0.956
same,normalized growth,[34],0.969
same,normalized growth,[35],0.952
same,normalized growth,[36],0.906
same,normalized growth,[37],0.947
same,normalized growth,[38],0.912
same,normalized growth,[39],0.931
same,normalized growth,[40],0.971
same,normalized growth,[41],1.03
same,normalized growth,[42],0.848 (active)
same,normalized growth,[43],0.935
same,normalized growth,[44],0.944
same,normalized growth,[45],0.936
same,normalized growth,[46],0.966
same,normalized growth,[47],0.945
same,normalized growth,[48],0.968
same,normalized growth,[49],0.964
same,normalized growth,[50],0.946
same,normalized growth,[51],0.974
same,normalized growth,[52],0.986
same,normalized growth,[53],0.968
same,normalized growth,[54],0.956
same,normalized growth,[55],0.911
same,normalized growth,[56],0.966
same,normalized growth,[57],0.925
same,normalized growth,[58],0.951
same,normalized growth,[59],0.961
same,normalized growth,[60],0.935
same,normalized growth,[61],0.968
same,normalized growth,[62],0.928
same,normalized growth,[63],0.943
same,normalized growth,[64],0.928
same,normalized growth,[65],0.975
same,normalized growth,[66],0.87
same,normalized growth,[67],0.966
same,normalized growth,[68],0.964
same,normalized growth,[69],1.01
same,normalized growth,[70],0.965
same,normalized growth,[71],0.965
